Screens as filed in PubChem.
A selection: hits, their analogues and other compounds. The true share with any hit is near 2.7%.
PAFAH1B2 inh – blocks human PAF acetylhydrolase 1b catalytic subunit 2; P68402; AID 492953; recombinant PAFAH1B2, FP-rhodamine activity probe, fluorescence polarization; 340,000 compounds, 1.2% hits; inhibition, % at 3.39 µM;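 active = inhibition above the mean of all tested compounds plus 3 SD, cut at about 24% in these data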;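 also: 0% = enzyme with DMSO and 100% = wells lacking PAFAH1B2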
pPAFAH inh – inhibitors of human plasma PAF acetylhydrolase (pPAFAH) | Q13093 | recombinant pPAFAH, FP-rhodamine probe fluorescence polarization | inhibition, % at 3.39 µM | 330,000 compounds, 1.5% hits;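 active = inhibition above the mean inhibition across the screen plus 3 SD, cut at about 25% in these data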;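 also: inhibitors block binding of the rhodamine activity-based probe so polarization drops; 0% = enzyme with DMSO and 100% = wells lacking pPAFAH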
Target sequence (Q13093 whole entry, looked up): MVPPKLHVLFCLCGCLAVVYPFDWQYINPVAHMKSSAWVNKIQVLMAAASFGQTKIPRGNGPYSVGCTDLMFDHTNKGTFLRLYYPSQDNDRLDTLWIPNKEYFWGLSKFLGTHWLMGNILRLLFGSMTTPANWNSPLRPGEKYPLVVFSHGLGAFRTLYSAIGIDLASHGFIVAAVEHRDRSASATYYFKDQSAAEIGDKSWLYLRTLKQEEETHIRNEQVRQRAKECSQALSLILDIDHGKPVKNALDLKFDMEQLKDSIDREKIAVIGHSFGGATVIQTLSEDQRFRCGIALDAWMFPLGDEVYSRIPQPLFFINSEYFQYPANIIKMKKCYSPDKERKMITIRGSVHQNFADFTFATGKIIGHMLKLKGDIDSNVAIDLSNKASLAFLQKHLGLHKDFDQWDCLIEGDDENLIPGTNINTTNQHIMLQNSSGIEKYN
PAFAH1B3 inh – inhibitors of human PAFAH1B3; AID 492972; recombinant PAFAH1B3, FP-rhodamine probe, fluorescence polarization; inhibition, % at 3.39 µM; 340,000 compounds, 0.28% hits;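 active = inhibition above the screen-wide average of all tested compounds plus 3 SD, cut at about 25% in these data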;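 also: 0% = enzyme with DMSO only and 100% = wells lacking PAFAH1B3 protein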
Target sequence (Q15102 whole entry, looked up): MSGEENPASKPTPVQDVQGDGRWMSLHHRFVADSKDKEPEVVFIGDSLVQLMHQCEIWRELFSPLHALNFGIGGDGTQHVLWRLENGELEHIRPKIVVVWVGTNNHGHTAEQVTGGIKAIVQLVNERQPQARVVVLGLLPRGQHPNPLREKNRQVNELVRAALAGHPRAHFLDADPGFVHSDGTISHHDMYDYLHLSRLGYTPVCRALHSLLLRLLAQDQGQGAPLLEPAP
TCR CD3 inh – inhibitors of human TCR-CD3 interaction; TAMRA-labeled TCR probe fluorescence, biochemical; 360,000 compounds, 0.37% hits; inhibition, % at 9.4 µM; in the data active = inhibition above about 19%;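 also: recombinant mutant TCR 2C K166C tagged with TAMRA read by polarization; 0% = receptor in buffer alone and 100% = receptor with positive control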
PAFAH2 inh – inhibitors of human PAFAH2; inhibition, % at 3.39 µM; AID 492956; recombinant PAFAH2, FP-rhodamine activity probe, fluorescence polarization; 340,000 compounds, 0.99% hits; Q99487;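 active = inhibition above the mean over all tested compounds plus 3 SD, cut at about 30% in these data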;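 also: inhibitors block probe labeling of enzyme so polarization drops; 0% = enzyme with DMSO and 100% = wells lacking PAFAH2 protein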
pPAFAH confirm – pPAFAH (human) inhibition, confirmed | recombinant pPAFAH, FP-Rh probe fluorescence polarization | inhibition, % at 3.39 µM | shares compounds with pPAFAH inh | AID 463230 | 2,300 compounds, 72% hits;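 active = mean inhibition of the triplicate above the hit cutoff set for the earlier primary screen, cut at about 25% in these data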;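 also: 0% = enzyme with DMSO and 100% = wells lacking pPAFAH enzyme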
Starred values were filed as active, the others as inactive; nt = not tested or not shown.

SMILES	PAFAH1B2 inh	pPAFAH inh	PAFAH1B3 inh	TCR CD3 inh	PAFAH2 inh	pPAFAH confirm
O=C1NC(=O)N(Cc2ccc(F)cc2)C(=O)/C1=C\c1ccc([N+](=O)[O-])s1	34.3*	25.8*	21.7	-44.8	55.5*	nt
COC(=O)C1=C(c2ccc(F)cc2OCc2ccccc2)C[C@@H]2CC[C@H]1N2C(=O)NCc1ccccc1Cl	3.4	0.5	-5.6	-3.2	1.2	nt
NP(=O)(OCCCCc1ccccc1)Oc1ccccc1Cl (stereo not drawn)	98.7*	70.5*	45.6*	-2.3	30.6*	74.3*
Oc1ccc(/C=N/NP(=S)(c2ccccc2)c2ccccc2)c(O)c1O	-2.9	41.3*	7.6	5.9	6.5	63.0*
Cc1cccc(OCCn2cccc2/C=C2/C(=O)NC(=O)N(Cc3ccco3)C2=O)c1	nt	21.7	nt	3.2	nt	nt
COc1ccc(-n2c(/C=C/c3ccc(O)c(OC)c3)nc3ccccc3c2=O)cc1	-1.1	13.4	4.0	-4.5	-3.1	nt
Cc1ccc(N2C(=O)/C(=C/c3ccc(CN(CCC#N)S(C)(=O)=O)o3)C(=O)NC2=S)cc1	-4.8	27.7*	2.2	nt	33.1*	nt
O=C1NC(=O)N(Cc2ccco2)C(=O)/C1=C\c1cccn1CCOc1ccc(Cl)cc1	34.5*	39.8*	-3.5	3.8	6.6	3.1
O=C(c1ccc2nc(-c3ccco3)c(-c3ccco3)nc2c1)N1CCC2(CC1)OCCO2	14.2	61.5*	20.7	nt	18.4	3.1
CCOC(=O)c1cccc(C2=C(CNC(=O)c3cccnc3)[C@H]3CC[C@@H](C2)N3Cc2ccccc2)c1	nt	nt	nt	8.9	nt	nt
O=S(=O)(c1cc(Cl)cc(Cl)c1)N1Cc2cc(N3CCOCC3)ccc2-n2nncc2C1	nt	nt	nt	-0.5	nt	nt
CCOc1ccc2nc(N3CCC(C(=O)N4CCC5(CC4)OCCO5)CC3)sc2c1	-4.2	9.7	7.3	-2.4	-15.1	nt
CC(C)OS(C)(=O)=O	1.0	0.7	1.8	2.1	9.5	nt
O=C(O)c1cccc2c1NC(C(=O)O)C1CC(Sc3ccccc3[N+](=O)[O-])C(Cl)C21 (stereo not drawn)	30.8*	95.7*	49.2*	37.4*	81.7*	78.8*
O=c1[nH]c2cc(Cl)ccc2n1C1CCN(Cc2ccc(-c3nc4ccc(F)cc4nc3-c3ccccc3)cc2)CC1	nt	nt	nt	6.3	nt	nt
O=C1NC(=O)N(Cc2ccco2)C(=O)/C1=C/c1ccc(-c2cccc([N+](=O)[O-])c2)o1	3.6	66.2*	5.8	nt	36.6*	35.7*
Cc1cc(N2CCNC[C@@H]2C)ccc1N1CC[C@@H](O)C1	nt	nt	nt	4.6	nt	nt
CCN(CC)c1ccc(N=Cc2c(O)n(-c3ccccc3C)c(=O)[nH]c2=O)cc1	-7.7	38.5*	8.5	17.7	5.7	7.4
CCN(CC)c1ccc(N=Cc2c(O)n(Cc3ccccc3)c(=O)[nH]c2=O)cc1	0.7	-1.6	5.4	1.6	0.4	nt
CC[C@H](C)/C=C(C)/C=C/C1=CC2=C(Cl)C(=O)[C@](C)(OC(C)=O)C(=O)C2=CO1	9.7	67.4*	6.8	nt	40.1*	87.1*
O=C1NC(=O)N(Cc2ccc(F)cc2)C(=O)/C1=C\c1ccc(N2CCCC2)cc1	6.6	26.4*	-2.5	-6.8	12.2	nt
Cc1ccc(-c2nc3ccc(Cl)cc3n2OC(=O)N(C)C)cc1	61.8*	2.0	5.6	1.9	2.1	nt
CCOP(=O)(C#CC(C)(C)C)C(C)(O)c1ccccc1 (stereo not drawn)	5.1	1.8	3.0	1.8	0.9	nt
FC(F)(F)c1ccccc1CNCCc1c[nH]c2ccccc12	4.0	1.3	15.8	2.0	4.0	nt
CC(=O)Nc1ccc(OC(=O)N2CCCCC2)cc1	5.2	0.2	8.1	2.2	4.2	nt
SMILES	PAFAH1B2 inh	pPAFAH inh	PAFAH1B3 inh	TCR CD3 inh	PAFAH2 inh	pPAFAH confirm
O=C(NCCN1CCC2(CC1)C(=O)NCN2c1ccccc1)c1ccccc1C(F)(F)F	nt	nt	nt	1.5	nt	nt
O=C(NCCN1CCC2(CC1)C(=O)NCN2c1ccccc1)C(c1ccccc1)c1ccccc1	nt	nt	nt	-6.0	nt	nt
CCOc1ccc(-n2c(O)c(C=Nc3ccc(N(CC)CC)cc3)c(=O)[nH]c2=O)cc1	2.7	3.1	7.0	-0.7	2.9	nt
CC(C)n1c(O)c(C2c3cc(Cl)ccc3Oc3[nH]c(=O)n(C(C)C)c(=O)c32)c(=O)[nH]c1=O (stereo not drawn)	38.8*	nt	3.3	nt	-1.1	nt
CCN(CC)c1ccc(N=Cc2c(O)n(-c3ccccc3)c(=O)[nH]c2=O)cc1	3.4	48.7*	2.1	6.1	4.5	-3.7
Cc1ccc(OCCOc2cccc(C=C3C(=O)NC(=O)NC3=O)c2)cc1	38.8*	3.6	1.0	-12.7	1.2	nt
Cc1cc(C)cc(OCCOc2cccc(C=C3C(=O)NC(=O)NC3=O)c2)c1	-3.0	11.9	7.7	3.5	-3.1	nt
COc1cccc(N2C(=O)NC(=O)/C(=C/c3ccc([N+](=O)[O-])s3)C2=O)c1	33.1*	33.2*	45.8*	-52.3	49.0*	nt
Cc1cc(C)n(-c2ccc(NN=C(C#N)C#N)cc2)n1	0.5	27.9*	4.1	7.9	6.6	nt
O=C(C1CCN(c2nc3ccc(Br)cc3s2)CC1)N1CCC2(CC1)OCCO2	-0.4	36.4*	1.9	5.7	0.9	25.9*
CC1C2Cc3ccc(O)cc3[C@]1(C)CCN2CCc1ccccc1 (stereo partly drawn)	2.8	-0.6	1.2	0.3	-0.3	nt
O=C(COC(=O)Cc1ccccc1)NC12CC3CC(CC(C3)C1)C2	10.5	35.3*	3.1	-5.0	54.8*	41.3*
Cc1ccc(/C=C2\C(=O)NC(=S)N(c3ccc(F)cc3)C2=O)o1	3.4	nt	-2.3	-6.2	10.8	nt
NP(=O)(OCC(F)(F)F)Oc1cccc2ccccc12 (stereo not drawn)	19.5	6.5	-2.7	-0.9	-0.5	nt
Cc1cccc(CC(c2cccc(C)c2)N(C)C)c1 (stereo not drawn)	3.6	nt	11.1	2.8	-3.7	nt
O=C(Oc1ccc([N+](=O)[O-])cc1)N1CCC(N2CCCCC2)CC1	1.1	34.4*	-1.6	-2.0	18.6	nt
COc1ccc(CN2C(=O)NC(=O)/C(=C/c3ccc([N+](=O)[O-])s3)C2=O)cc1	33.0*	31.1*	46.5*	-37.9	63.4*	nt
CCN(CC)c1ccc(N=Cc2c(O)[nH]c(=O)[nH]c2=O)cc1	1.2	45.4*	5.4	13.1	11.2	3.4
CC(=O)c1c(O)n(-c2cccc(Cl)c2)c(=O)[nH]c1=O (tested in a mixture with another compound)	7.2	4.7	0.3	-10.6	3.5	nt
O=C(Cn1ncc2c3ccccc3n(Cc3cccc(Cl)c3)c2c1=O)N1CCC2(CC1)OCCO2	4.9	40.4*	13.7	9.9	19.4	36.9*
COc1ccc(CN2C(=O)NC(=O)/C(=C\c3ccco3)C2=O)cc1	3.0	13.3	4.6	-4.4	16.5	nt
CC(C)(C#CC(=O)O)OOC(c1ccccc1)(c1ccccc1)c1ccccc1	8.8	31.2*	14.3	4.8	5.3	nt
